# Experimental data taken from PubChem BioAssay (Tox21).
# Several values for one entry are separate records, joined by “and”; a condition that tells them apart may be missing. Equal entries are not always repeated. Inconclusive results are not listed. Entries that show only a call come without a potency. Some structures have more than one record in an assay (separate samples or runs), and their calls can disagree. Activity calls are given as the source filed them. The call rests on the fitted dose curve; in most records, active means well fitted activation curve with a large enough effect in the repeat runs; inconclusive means weak or mixed curves; inactive means no such curve, though single readings can be large or run the other way.
# Biological target: Aryl hydrocarbon receptor (Homo sapiens) (UniProt P35869)
# Assay: qHTS assay to identify small molecule that activate the aryl hydrocarbon receptor (AhR) signaling pathway (AID 743085); further: nearly all actives have a fitted effect of over 15% in size;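 on activation: HG2L7.5c1 human HepG2 liver cells with stably integrated DRE-driven firefly reporter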
# Details: HepG2 AhR-luc (HG2L7.5c1), luciferase, 24 h; series mostly up to 70.3 µM; activation: at the top concentration
# Excerpt: U.S. Tox21 Program National Center for Advancing Translational Sciences [NCATS] NIH Chemical Genomics Center [NCGC] U.S. Environmental Protection Agency [EPA] National Institutes of Environmental Health Sciences [NIEHS] National Toxicology Program [NTP] U.S. Food and Drug Administration [FDA] Tox21 Assay overview: The Aryl hydrocarbon Receptor (AhR), a member of the family of basic helix-loop-helix transcription factors, is crucial to adaptive responses to environmental changes. AhR mediates cellular responses to environmental pollutants such as aromatic hydrocarbons through induction of phase I and II enzymes but also interacts with other nuclear receptor signaling pathways. A cell based HepG2-AhR-luc assay (HG2L7.5c1 cell line, developed by Dr. Michael S. Denison, University of California at Davis, was used to assess the activation of AhR. HepG2 (human hepatocellular carcinoma) cells were stably transfected with an Ah receptor-responsive firefly luciferase reporter gene plasmid containing 20 dioxin responsive elements and luciferase reporter gene. Increased luciferase activity can be used to identify the compounds that induce AhR activation.
# Tox21 Assay Protocol Summary: 4000 cells in 5 uL/well were dispensed into white wall/solid bottom 1536-well plates using a Multidrop Combi (Thermo Fisher Scientific Inc., Waltham, MA) dispenser. After the assay plates were incubated at 37C for 5 h, 23 nL of compound or DMSO vehicle was transferred to the assay plates by a pintool station (Kalypsys, San Diego, CA). The plates were incubated at 37C for 24 hr. After 1 ul/well of CellTiter-Fluor reagent (Promega, Madison, WI) was added into the assay plates using a Flying Reagent Dispenser (FRD) (Aurora Discovery, CA), the assay plates were incubated at 37C for 30 min. The fluorescence intensity in the plates was measured using a ViewLux plate reader (PerkinElmer, Shelton, CT), followed by the addition of 4 uL of ONE-Glo Luciferase Assay reagent (Promega) using an FRD (Aurora Discovery). After the assay plates were incubated at room temperature for 30 min, luminescence intensity was measured using a ViewLux plate reader (Perkin Elmer).
# Potency means the concentration at half of the fitted maximal effect.
# Sequence of Aryl hydrocarbon receptor (Homo sapiens) (P35869 whole entry, looked up): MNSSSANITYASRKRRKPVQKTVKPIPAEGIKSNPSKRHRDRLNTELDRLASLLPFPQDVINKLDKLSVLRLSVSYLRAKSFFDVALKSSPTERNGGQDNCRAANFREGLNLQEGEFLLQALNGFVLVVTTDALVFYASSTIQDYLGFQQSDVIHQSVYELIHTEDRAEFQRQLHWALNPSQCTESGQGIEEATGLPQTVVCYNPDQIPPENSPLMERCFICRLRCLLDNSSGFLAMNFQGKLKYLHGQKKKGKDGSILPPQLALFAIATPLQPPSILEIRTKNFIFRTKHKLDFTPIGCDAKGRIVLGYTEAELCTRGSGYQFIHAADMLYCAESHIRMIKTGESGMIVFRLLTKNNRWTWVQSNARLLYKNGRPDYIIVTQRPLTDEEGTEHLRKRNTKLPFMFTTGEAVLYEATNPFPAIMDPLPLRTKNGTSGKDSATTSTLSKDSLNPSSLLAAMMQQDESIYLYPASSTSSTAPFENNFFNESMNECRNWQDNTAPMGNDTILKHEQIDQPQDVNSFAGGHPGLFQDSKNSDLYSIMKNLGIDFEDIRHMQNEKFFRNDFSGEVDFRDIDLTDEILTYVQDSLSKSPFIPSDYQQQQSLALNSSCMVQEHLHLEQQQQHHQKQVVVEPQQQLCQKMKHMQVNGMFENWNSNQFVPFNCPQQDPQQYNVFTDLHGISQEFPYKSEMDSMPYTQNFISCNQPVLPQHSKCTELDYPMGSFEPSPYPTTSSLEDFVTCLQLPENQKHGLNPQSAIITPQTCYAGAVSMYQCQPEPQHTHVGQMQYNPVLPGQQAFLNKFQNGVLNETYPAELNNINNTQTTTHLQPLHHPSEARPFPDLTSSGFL
Structure (SMILES),Potency,activation
C=C[Si](OCCOC)(OCCOC)OCCOC,inactive,
Cc1ccc(C(C)(C)C)cc1,inactive,
CCC/C=C/C=O,inactive,
OCCNCCO,inactive,
Nc1ccc2c(c1)C(=O)c1ccccc1C2=O,4.77 µM (active) and 3.06 µM (active),
Cc1ccc([N+](=O)[O-])c(C)c1,,0.736% (inactive)
CCCCCCOCCOCCO,,-1.22% (inactive)
Cc1ccc(C(C)(C)C)c(O)c1,inactive,
CC(=O)Nc1ccc2c(c1)Cc1cc(NC(C)=O)ccc1-2,inactive,
O=C(O)CCCCCCCCCCCC(=O)O,inactive,
NCCS(=O)(=O)O,,-0.359% (inactive)
c1ccc2ncccc2c1,inactive,
Nc1ccc2c(O)cc(S(=O)(=O)O)cc2c1,inactive,
CCO[Si](CCCNC(N)=O)(OCC)OCC,inactive,
C=CCNCC=C,inactive,
O=C(CCCN1CCC(O)(c2ccc(Cl)cc2)CC1)c1ccc(F)cc1,inactive,
CC[C@]12CCCN3CCc4c(n(c5ccccc45)[C@@](O)(C(=O)OC)C1)[C@@H]32,inactive,
CCc1cccc2c3c([nH]c12)C(CC)(CC(=O)O)OCC3 (stereo not given),inactive,
C1COCCN1,inactive,
Cc1ccc(S(=O)(=O)O)cc1C,inactive,

Structure (SMILES),Potency,activation
CC/C=C\C/C=C\C/C=C\CCCCCCCC(=O)O,inactive,
Oc1ccc(C(c2ccc(O)cc2)C(Cl)(Cl)Cl)cc1,inactive,
Nc1ccc(O)c(N)c1,inactive and 1.37 µM (active),
O=C(O)c1ccc(O)cc1,inactive,
CNC[C@H](O)c1ccc(O)c(O)c1,,1.59% (inactive)
NCCN,inactive,
C[C@]12C=CC(=O)C=C1CC[C@H]1[C@@H]3C[C@@H](O)[C@](O)(C(=O)CO)[C@@]3(C)C[C@H](O)[C@@]12F,inactive,
CCCCCCC(C)O (stereo not given),inactive,
CC(=O)O[C@]1(C(C)=O)CC[C@H]2[C@@H]3C=C(C)C4=CC(=O)CC[C@]4(C)[C@H]3CC[C@@]21C,inactive,
CCCCCCCC/C=C\CCCCCCCC(=O)O,inactive,
CC(=O)[C@H]1CC[C@H]2[C@@H]3CC=C4C[C@@H](O)CC[C@]4(C)[C@H]3CC[C@]12C,inactive,
Nc1cc([N+](=O)[O-])ccc1C(=O)O,21.7 µM (active),
c1ccc2c(c1)ccc1cc3c(ccc4ccccc43)cc12,958 nM (active) and 121 nM (active),
COc1ccc2nc(N)sc2c1,48.6 µM (active) and 27.3 µM (active),
CN1CCOCC1,inactive,
CC1(C)NC(=O)N(c2ccc([N+](=O)[O-])c(C(F)(F)F)c2)C1=O,inactive,
OC[C@H]1O[C@@H]2O[C@H]3[C@H](O)[C@@H](O)[C@@H](O[C@H]4[C@H](O)[C@@H](O)[C@@H](O[C@H]5[C@H](O)[C@@H](O)[C@@H](O[C@H]6[C@H](O)[C@@H](O)[C@@H](O[C@H]7[C@H](O)[C@@H](O)[C@@H](O[C@H]1[C@H](O)[C@H]2O)O[C@@H]7CO)O[C@@H]6CO)O[C@@H]5CO)O[C@@H]4CO)O[C@@H]3CO,inactive,
COc1ccc(-c2coc3cc(O)cc(O)c3c2=O)cc1,9.77 µM (active) and 9.69 µM (active),
CCCN1C=CN(C)C1,inactive,
COCCOCCOCCO,inactive,
